Test results: PubChem BioAssay AID1159580 (chemical genetic matrix, 2015)
The whole screen tested about 5,500 compounds, of which about 2,000 (36%) were called active. Another 18% or so got no clear call; they are omitted. Cut-off read from the data, not from the text of the source: active = normalized growth mostly below about 0.91 (no sharp cut-off); inconclusive = no clear call, values can overlap the other calls; inactive = mostly above about 0.92. The list shows a part of the results.

Test: chemical genetic growth profiling, strain panel (AID 1159580);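 note: tested at 20 µM; growth read once vehicle control cultures reached saturation at 30 °C; 1 = growth at the plate median or of vehicle wells; lower values mean less growth of the strain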
Details: growth OD

Measured: normalized growth

CC1=C2C(O)C(=O)OC3CC4C(C)(C)C(=O)C=C[C@]4(C)C(CC1)[C@]23C (some centres not stated)
inactive: S. cerevisiae deletion strains, locus YJR043C, strain POL32, active compounds read low 1.01 | S. cerevisiae deletion strains, locus YJR066W, strain TOR1, active compounds read low 0.967 | S. cerevisiae deletion strains, locus YJR075W, strain HOC1, active compounds read low 1.03 | S. cerevisiae deletion strains, locus YKL009W, strain mrt4, active compounds read low 1.03 | S. cerevisiae deletion strains, locus YKL068W, active compounds read low 1.01 | S. cerevisiae deletion strains, locus YKL085W, strain MDH1 (second series), active compounds read low 1 | S. cerevisiae deletion strains, locus YKL085W, strain MDH1, active compounds read low 1 | S. cerevisiae deletion strains, locus YKL160W, strain elf1, active compounds read low 1 | S. cerevisiae deletion strains, locus YKR001C, strain vps1, active compounds read low 0.996 | S. cerevisiae deletion strains, locus YKR026C, strain gcn3, active compounds read low 1.01 | S. cerevisiae deletion strains, locus YKR091W, strain srl3, active compounds read low 1.01 | S. cerevisiae deletion strains, locus YLL001W, strain dnm1, active compounds read low 0.992 | S. cerevisiae deletion strains, locus YLL026W, active compounds read low 1.01 | S. cerevisiae deletion strains, locus YLL041C, strain sdh2, active compounds read low 1.02 | S. cerevisiae deletion strains, locus YLR027C, strain aat2, active compounds read low 1 | S. cerevisiae deletion strains, locus YLR039C, strain RIC1, active compounds read low 1.15 | S. cerevisiae deletion strains, locus YLR058C, strain SHM2, active compounds read low 1.03 | S. cerevisiae deletion strains, locus YLR102C, strain apc9, active compounds read low 1.02 | S. cerevisiae deletion strains, locus YLR113W, strain HOG1, active compounds read low 0.984 | S. cerevisiae deletion strains, locus YLR221C, strain rsa3, active compounds read low 1.03 | S. cerevisiae deletion strains, locus YLR258W, strain gsy2, active compounds read low 1.01 | S. cerevisiae deletion strains, locus YLR262C, strain YPT6 (second series), active compounds read low 1.06 | S. cerevisiae deletion strains, locus YLR268W, strain sec22, active compounds read low 1.02 | S. cerevisiae deletion strains, locus YLR320W, strain mms22, active compounds read low 1.01 | S. cerevisiae deletion strains, locus YLR342W, strain FKS1 (second series), active compounds read low 1.03 | S. cerevisiae deletion strains, locus YLR342W, strain FKS1, active compounds read low 1.01 | S. cerevisiae deletion strains, locus YLR357W, strain rsc2, active compounds read low 1.02 | S. cerevisiae deletion strains, locus YLR370C, strain arc18, active compounds read low 1 | S. cerevisiae deletion strains, locus YLR371W, strain rom2, active compounds read low 0.985 | S. cerevisiae deletion strains, locus YLR384C, strain iki3, active compounds read low 1.02 | S. cerevisiae deletion strains, locus YLR418C, strain cdc73, active compounds read low 1.07 | S. cerevisiae deletion strains, locus YML016C, strain PPZ1, active compounds read low 1.02 | S. cerevisiae deletion strains, locus YML032C, strain rad52, active compounds read low 1 | S. cerevisiae deletion strains, locus YML120C, strain ndi1, active compounds read low 1 | S. cerevisiae deletion strains, locus YML124C, strain tub3, active compounds read low 1.01 | S. cerevisiae deletion strains, locus YMR058W, strain fet3, active compounds read low 1.01 | S. cerevisiae deletion strains, locus YMR078C, strain ctf18, active compounds read low 1.02 | S. cerevisiae deletion strains, locus YMR125W, strain sto1, active compounds read low 1.01 | S. cerevisiae deletion strains, locus YMR129W, active compounds read low 1.01 | S. cerevisiae deletion strains, locus YMR205C, strain PFK2, active compounds read low 1 | S. cerevisiae deletion strains, locus YMR223W, strain ubp8, active compounds read low 1.01 | S. cerevisiae deletion strains, locus YMR231W, strain pep5, active compounds read low 1.01 | S. cerevisiae deletion strains, locus YMR307W, strain GAS1, active compounds read low 1.03 | S. cerevisiae deletion strains, locus YNL067W, strain RPL9B, active compounds read low 1.05 | S. cerevisiae deletion strains, locus YNL071W, strain lat1, active compounds read low 0.999 | S. cerevisiae deletion strains, locus YNL128W, strain TEP1, active compounds read low 1.02 | S. cerevisiae deletion strains, locus YNL183C, strain NPR1, active compounds read low 0.978 | S. cerevisiae deletion strains, locus YNL209W, strain ssb2, active compounds read low 1.01 | S. cerevisiae deletion strains, locus YNL233W, strain BNI4, active compounds read low 1.06 | S. cerevisiae deletion strains, locus YNL248C, strain rpa49, active compounds read low 1.01 | S. cerevisiae deletion strains, locus YNL250W, strain rad50, active compounds read low 1.03 | S. cerevisiae deletion strains, locus YNL271C, strain bni1, active compounds read low 1.02 | S. cerevisiae deletion strains, locus YNL298W, strain CLA4, active compounds read low 1 | S. cerevisiae deletion strains, locus YNL307C, strain MCK1, active compounds read low 1.03 | S. cerevisiae deletion strains, locus YNL322C, strain KRE1 (second series), active compounds read low 1.04 | S. cerevisiae deletion strains, locus YNR049C, strain mso1, active compounds read low 1.01 | S. cerevisiae deletion strains, locus YNR052C, strain pop2, active compounds read low 1.04 | S. cerevisiae deletion strains, locus YOL012C, strain htz1 0.949 | S. cerevisiae deletion strains, locus YOL147C, strain pex11, active compounds read low 1.01 | S. cerevisiae deletion strains, locus YOR001W, strain rrp6, active compounds read low 1.01 | S. cerevisiae deletion strains, locus YOR061W, strain CKA2, active compounds read low 1.01 | S. cerevisiae deletion strains, locus YOR069W, strain VPS5, active compounds read low 1.01 | S. cerevisiae deletion strains, locus YOR070C, strain gyp1, active compounds read low 1.02 | S. cerevisiae deletion strains, locus YOR080W, strain dia2, active compounds read low 1.02 | S. cerevisiae deletion strains, locus YOR083W, strain WHI5, active compounds read low 1.01 | S. cerevisiae deletion strains, locus YOR106W, strain vam3, active compounds read low 0.983 | S. cerevisiae deletion strains, locus YOR136W, strain idh2, active compounds read low 1.03 | S. cerevisiae deletion strains, locus YOR144C, strain elg1, active compounds read low 1.01 | S. cerevisiae deletion strains, locus YOR184W, strain ser1, active compounds read low 1.01 | S. cerevisiae deletion strains, locus YOR231W, strain MKK1, active compounds read low 1.03 | S. cerevisiae deletion strains, locus YOR265W, strain rbl2, active compounds read low 1 | S. cerevisiae deletion strains, locus YOR270C, strain vph1, active compounds read low 1.05 | S. cerevisiae deletion strains, locus YOR290C, strain snf2, active compounds read low 1.01 | S. cerevisiae deletion strains, locus YOR316C, strain cot1, active compounds read low 1.01 | S. cerevisiae deletion strains, locus YPL051W, strain arl3, active compounds read low 1.02 | S. cerevisiae deletion strains, locus YPL055C, strain LGE1, active compounds read low 1.03 | S. cerevisiae deletion strains, locus YPL078C, strain atp4, active compounds read low 0.998 | S. cerevisiae deletion strains, locus YPL106C, strain sse1, active compounds read low 1.03 | S. cerevisiae deletion strains, locus YPL240C, strain hsp82, active compounds read low 1.01 | S. cerevisiae deletion strains, locus YPL241C, strain CIN2, active compounds read low 1.01 | S. cerevisiae deletion strains, locus YPL256C, strain CLN2, active compounds read low 1.01 | S. cerevisiae deletion strains, locus YPR119W, strain clb2, active compounds read low 1.01 | S. cerevisiae deletion strains, locus YPR141C, strain kar3, active compounds read low 1.03 | S. cerevisiae deletion strains, locus YPR163C, strain tif3, active compounds read low 1.02 | S. cerevisiae deletion strains, locus YPR167C, strain met16, active compounds read low 1.03 | S. cerevisiae deletion strains, strain wtn01, active compounds read low 0.994 | S. cerevisiae strains, strain wild type, active compounds read low 1.01
